KCNQ2 inh = rat KCNQ2 potassium channel inhibitors, primary screen, cell-based, CHO-K1, FluxOR thallium flux, B-score; Potassium voltage-gated channel subfamily KQT member 2 (Rattus norvegicus), O88943; 20 min; active compounds read low; B-score at 10 µM; 310,000 tested, 1.1% active;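 active = fluorescence ratio B-score at most minus 3 library SDs, with starting brightness B-score within 2 library SDs, cut at about -5.5 in these data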
Target sequence (O88943 whole entry, looked up): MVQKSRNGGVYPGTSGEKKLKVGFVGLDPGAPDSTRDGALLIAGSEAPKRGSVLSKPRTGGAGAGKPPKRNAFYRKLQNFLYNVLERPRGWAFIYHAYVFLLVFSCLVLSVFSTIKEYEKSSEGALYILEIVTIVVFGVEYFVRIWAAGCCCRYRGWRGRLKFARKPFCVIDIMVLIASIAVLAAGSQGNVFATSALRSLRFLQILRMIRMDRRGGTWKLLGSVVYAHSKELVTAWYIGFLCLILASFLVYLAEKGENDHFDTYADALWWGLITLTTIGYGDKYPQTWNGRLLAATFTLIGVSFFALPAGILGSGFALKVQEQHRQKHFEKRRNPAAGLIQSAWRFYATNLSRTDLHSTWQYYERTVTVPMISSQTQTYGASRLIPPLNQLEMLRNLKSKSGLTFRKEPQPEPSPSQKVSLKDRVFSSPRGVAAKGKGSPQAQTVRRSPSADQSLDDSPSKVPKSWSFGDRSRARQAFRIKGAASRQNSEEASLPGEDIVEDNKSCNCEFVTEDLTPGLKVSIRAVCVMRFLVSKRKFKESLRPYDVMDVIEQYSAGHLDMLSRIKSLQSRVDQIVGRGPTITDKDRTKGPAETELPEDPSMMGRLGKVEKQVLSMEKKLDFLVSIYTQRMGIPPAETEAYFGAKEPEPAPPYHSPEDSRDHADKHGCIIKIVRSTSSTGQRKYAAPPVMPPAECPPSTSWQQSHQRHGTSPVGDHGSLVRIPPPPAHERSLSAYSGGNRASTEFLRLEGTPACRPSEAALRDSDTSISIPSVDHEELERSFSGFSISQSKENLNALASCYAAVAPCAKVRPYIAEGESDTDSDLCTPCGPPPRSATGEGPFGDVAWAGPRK
KCNQ2 enhance = potentiators of rat KCNQ2 potassium channel; Potassium voltage-gated channel subfamily KQT member 2 (Rattus norvegicus), O88943; CHO-K1 KCNQ2, FluxOR thallium flux fluorescence; active compounds read high; B-score at 10 µM; 310,000 tested, 0.54% active;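 active = fluorescence ratio B-score at least 3 SD of library B-scores, with initial fluorescence B-score within 3 of them, cut at about 5.3 in these data; same plate scores as AID 2156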;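 also: B-score of peak minus minimum over baseline fluorescence ratio after K+ and Tl+ stimulus; positive B-score means potentiation of KCNQ2 with more thallium influx and brighter signal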
Numbers without * were called inactive. Sampled rows, rich in hits. Any-hit rate of the full collection: about 1.6%.

How did COc1ccccc1NC(=O)CCSc1nc(C)cs1 do in these assays?
KCNQ2 inh: inactive; KCNQ2 enhance: 1.99

How did CC(C)(C)OC(=O)N1CCC[C@H]1C(=O)NCc1ccc(Cl)cc1Cl do in these assays?
KCNQ2 inh: inactive; KCNQ2 enhance: 0.04

How did Cc1cccc(C(=O)NC(=S)NNC(=O)c2cccs2)c1 do in these assays?
KCNQ2 inh: inactive; KCNQ2 enhance: 8.19*

Results for C=CCn1cn[nH]c1=S ?
KCNQ2 inh: -8.35*; KCNQ2 enhance: -8.35

Results for Cc1ccccc1Nc1nc(N)nc(COC(=O)CC2CC3CCC2C3)n1 (stereo not given) ?
KCNQ2 inh: inactive; KCNQ2 enhance: 20.2*

How did CC(=O)N[C@H]1[C@H](Oc2ccc3c(c2)CCC2C3CC[C@]3(C)C(=O)CCC23)O[C@H](CO)[C@@H](O)[C@@H]1O (stereo not given in full) do in these assays?
KCNQ2 inh: inactive; KCNQ2 enhance: 0.95

Results for COc1ncccc1C(=O)N1CCCC(N2CCN(c3cccc(Cl)c3)CC2)C1 (stereo not given) ?
KCNQ2 inh: inactive; KCNQ2 enhance: 1.11

How did CCCCC(=O)OCc1nc(N)nc(Nc2ccccc2C)n1 do in these assays?
KCNQ2 inh: inactive; KCNQ2 enhance: 1.13

Results for Cc1ccc(C)c2[nH]c(=O)c(CN(Cc3ccco3)C(=O)Nc3ccccc3)cc12 ?
KCNQ2 inh: -5.59*; KCNQ2 enhance: -5.59

How did CC(C)(C)c1nnc(NS(=O)(=O)c2cc(Cl)ccc2Cl)s1 do in these assays?
KCNQ2 inh: inactive; KCNQ2 enhance: 1.86

How did CC(=O)SC(C[N+](=O)[O-])c1cn(C(C)=O)c2ccccc12 (stereo not given) do in these assays?
KCNQ2 inh: -5.57*; KCNQ2 enhance: -5.57

Results for C/C(=N\NC(=O)c1cccc2ccccc12)c1ccccn1 ?
KCNQ2 inh: inactive

How did O=C(COC(=O)C1CCN(c2ccc(C(F)(F)F)cn2)CC1)c1ccccc1Cl do in these assays?
KCNQ2 inh: inactive

How did O=C(NCc1nc(-c2ccc(Cl)cc2)no1)c1ccc2c(c1)OCO2 do in these assays?
KCNQ2 inh: inactive

What do the screens show for `COc1cc(OC)cc(C(=O)Nc2nc(CC(=O)NC(C)c3ccccc3)cs2)c1` (stereo not given)?
KCNQ2 inh: -6.28*; KCNQ2 enhance: -6.28

Results for O=C(O)c1cccc2c1/C(=N/Nc1ccc([N+](=O)[O-])cc1[N+](=O)[O-])c1ccccc1-2 ?
KCNQ2 inh: inactive; KCNQ2 enhance: 1.03

How did CC(C)CN(CCCNC(=O)CN1N=C(c2ccc(Cl)cc2)CCC1=O)CC(C)C do in these assays?
KCNQ2 inh: inactive; KCNQ2 enhance: 3.11

How did N#Cc1ccc(-c2nc3ccc(Br)cc3c(=O)n2O)cc1 do in these assays?
KCNQ2 inh: inactive; KCNQ2 enhance: 4.23

What do the screens show for `O=C(COc1ccc2ccccc2c1Br)N1CCCC1`?
KCNQ2 inh: inactive; KCNQ2 enhance: 2.34

Results for CCCN1CC(O)=C(C#N)C1=O ?
KCNQ2 inh: inactive

What do the screens show for `CCOC(=O)CC1(NC(=O)c2cc(COc3c(F)cccc3F)on2)CCCCC1`?
KCNQ2 inh: -5.68*; KCNQ2 enhance: -5.68

What do the screens show for `COc1ccc(NC(=O)CC23CC4CC(CC(C4)C2)C3)cn1`?
KCNQ2 inh: inactive; KCNQ2 enhance: 18.3*

What do the screens show for `COc1ccc(CCNC(=O)c2cc(C(=O)c3cc(Cl)ccc3O)cn(CCc3ccc(OC)cc3)c2=O)cc1`?
KCNQ2 inh: inactive

How did COc1ccc(C)cc1NC(=O)c1nn(C)cc1Br do in these assays?
KCNQ2 inh: inactive; KCNQ2 enhance: 0.23

How did CC(C)Cc1nnc(NC(=O)c2ccc3c(=O)n4c(nc3c2)CCC4)s1 do in these assays?
KCNQ2 inh: inactive; KCNQ2 enhance: 0.36

Results for Oc1c(Br)cc(Br)cc1C=Nc1ccc2c(c1)OCO2 ?
KCNQ2 inh: inactive; KCNQ2 enhance: 9.84*

What do the screens show for `CN(Cc1ccccc1)C(=S)NC(=O)c1ccc(-c2ccccc2)cc1`?
KCNQ2 inh: inactive; KCNQ2 enhance: 7.12*

Results for O=C(Nc1c2c(nn1-c1ccccc1)CS(=O)C2)c1ccco1 (stereo not given) ?
KCNQ2 inh: inactive; KCNQ2 enhance: 0.07

How did N#Cc1ccccc1OCCCN1CCC(Cc2ccccc2)CC1 do in these assays?
KCNQ2 inh: inactive

What do the screens show for `Cc1nn(-c2ccc(N3CCOCC3)nn2)c(C)c1CCC(=O)Nc1ccc(F)cc1`?
KCNQ2 inh: inactive; KCNQ2 enhance: 2.09

Results for CC(C)(C)c1ccc(C(=O)NC(=S)Nc2nc3c(s2)CCCC3)cc1 ?
KCNQ2 inh: inactive; KCNQ2 enhance: 8.46*

Results for CCn1c(/C=C/c2ccccc2)nc2ccccc21 ?
KCNQ2 inh: inactive

How did CCCCC1CN2CCc3c([nH]c4ccccc34)C2(C)C1 (stereo not given) do in these assays?
KCNQ2 inh: inactive; KCNQ2 enhance: 0.72

How did CC(C)(C)OC(=O)N1CCN(C(=O)c2cccnc2Cl)CC1 do in these assays?
KCNQ2 inh: inactive; KCNQ2 enhance: 0.98

What do the screens show for `c1ccc(CCc2nn3c(C4COc5ccccc5O4)nnc3s2)cc1` (stereo not given)?
KCNQ2 inh: -6.14*; KCNQ2 enhance: -6.14

How did COc1ccccc1NC(=O)CN(Cc1ccco1)C(=O)c1cc2ccccc2o1 do in these assays?
KCNQ2 inh: -7.64*; KCNQ2 enhance: -7.64

How did CCOc1ccc(S(=O)(=O)N(C)CC(=O)NCc2ccccn2)cc1Cl do in these assays?
KCNQ2 inh: inactive; KCNQ2 enhance: 1.44

Results for CN1CCN(C(=S)NC(=O)c2ccccc2Br)CC1 ?
KCNQ2 inh: inactive

What do the screens show for `CCS(=O)(=O)N1CCC(C(=O)NCc2cccc(OC)c2)CC1`?
KCNQ2 inh: inactive; KCNQ2 enhance: 0.09

How did Cc1cc(C(=O)NCC(=O)OC(C(=O)Nc2cc(C(F)(F)F)ccc2Cl)c2ccccc2)ccc1[N+](=O)[O-] (stereo not given) do in these assays?
KCNQ2 inh: -5.79*; KCNQ2 enhance: -5.79

What do the screens show for `O=C(NCc1ccc2c(c1)OCO2)C1CCC(=O)N1C1CCCC1` (stereo not given)?
KCNQ2 inh: inactive; KCNQ2 enhance: 0.13

What do the screens show for `NC(=O)CSc1nnc(-c2ccccn2)n1Cc1ccco1`?
KCNQ2 inh: inactive

Results for COCCn1cc(C(=O)N2CCCC(C)C2)c2c3ccccc3n(C)c2c1=O (stereo not given) ?
KCNQ2 inh: -6.62*; KCNQ2 enhance: -6.62

What do the screens show for `NC[C@@H]1O[C@H](C23CC4CC(CC(C4)C2)C3)Cc2c1ccc(O)c2O`?
KCNQ2 inh: -5.85*; KCNQ2 enhance: -5.85

How did COc1ccc(S(=O)(=O)n2cccc2)cc1OC do in these assays?
KCNQ2 inh: inactive

Results for CN(C(=O)COC(=O)C(C)(C)Oc1ccc(Cl)cc1)c1c(N)n(Cc2ccccc2)c(=O)[nH]c1=O ?
KCNQ2 inh: inactive

What do the screens show for `Cc1cccc(N2CCN(C(=O)C(Cc3ccccc3)NC(N)=O)CC2)c1C` (stereo not given)?
KCNQ2 inh: inactive; KCNQ2 enhance: 0.13

What do the screens show for `O=C(CCc1nc2ccccc2[nH]1)Nc1ccccc1F`?
KCNQ2 inh: inactive; KCNQ2 enhance: 6.57*

Results for COc1ccc(CCNCC(=O)Nc2ccc(OC(F)(F)F)cc2)cc1OC ?
KCNQ2 inh: inactive

How did Cc1ccc2nc(NC(=O)c3ccco3)sc2c1 do in these assays?
KCNQ2 inh: inactive; KCNQ2 enhance: 0.98

Source: PubChem (Johns Hopkins Ion Channel Center)
